A structure can be active in one record and inactive in another. Activity calls are given as the source filed them. Rule for the calls: active = hit-call score of the fitted dose curve at least 0.9, where 1 is the maximum; inactive = score below 0.9.

The target in the experiment is CCAAT/enhancer-binding protein beta (Homo sapiens) (UniProt P17676). As to the kind of experiment: ATG_C_EBP_CIS: Attagene CIS-FACTORIAL HepG2 Assay for human CCAAT/Enhancer Binding Protein (C/EBP) beta (AID 2282927). To be noted: HepG2 Attagene cis-factorial transcription factor reporter; actives raise or lower the signal. As to the method: ATG_CIS is a cell-based, multiplexed-readout assay that uses HepG2, a human liver cell line, with measurements taken at 24 hours after chemical dosing in a 24-well plate.ATG_C_EBP_CIS is one of 52 assay component(s) measured or calculated from the ATG_CIS assay. It is designed to make measurements of mRNA induction, a form of inducible reporter, as detected with fluorescence intensity signals by Reverse transcription polymerase chain reaction (RT-PCR) and Capillary electrophoresis technology.Data from the assay component ATG_C_EBP_CIS was analyzed into 1 assay endpoint. This assay endpoint, ATG_C_EBP_CIS, was analyzed with bidirectional fitting relative to DMSO as the negative control and baseline of activity. Using a type of inducible reporter, measures of mRNA for gain or loss-of-signal activity can be used to understand the reporter gene at the transcription factor-level as they relate to the gene CEBPB. Furthermore, this assay endpoint can be referred to as a primary readout, because this assay has produced multiple assay endpoints where this one serves a reporter gene function. To generalize the intended target to other relatable targets, this assay endpoint is annotated to the dna binding intended target family, where the subfamily is basic leucine zipper.
CCAAT/enhancer-binding protein beta (Homo sapiens), sequence (P17676 whole entry, looked up): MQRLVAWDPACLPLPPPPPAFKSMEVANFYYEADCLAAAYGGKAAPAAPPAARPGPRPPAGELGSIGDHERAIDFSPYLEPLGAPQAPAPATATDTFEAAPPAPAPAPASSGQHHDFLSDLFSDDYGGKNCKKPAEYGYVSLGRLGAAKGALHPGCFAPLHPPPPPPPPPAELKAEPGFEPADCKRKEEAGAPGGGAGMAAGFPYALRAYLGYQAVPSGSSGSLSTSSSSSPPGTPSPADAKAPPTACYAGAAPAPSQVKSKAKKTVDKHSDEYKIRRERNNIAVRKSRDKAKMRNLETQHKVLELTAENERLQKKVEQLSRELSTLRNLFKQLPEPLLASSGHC
Human liver HepG2 cells are transiently transfected with multiple reporter transcription units (MRTUs) in 6-well plates using FuGene 6 reagent (Roche; 3 ml FuGene/1 mg DNA). The MRTU constructs are regulated by a cis-regulating element (promoter). […] A major difference between the CIS and TRANS system is that in CIS activities of endogenous TFs are measured, whereas the TRANS assay evaluates changes in activities of exogenous, chimeric NR-Gal4 proteins. […] At the end of 24 hour incubation, total RNA was isolated using TriZol reagent (Invitrogen). The isolated RNA is then reverse-transcribed using oligo(dT) primer and Mo-MLV reverse transcriptase (Invitrogen) with DNAse I (Ambion) treatment for 30 min. The one-tenth of the produced cDNA was amplified by PCR using Taq DNA polymerase (Invitrogen) and two reporter sequence-specific primers. The PCR products were fluorescently labeled by primer extension with 6-arboxyfluorescein (6-FAM) 5'-labeled reporter sequence-specific primer (2 min at 95 C, 20 s at 68 C and 10 min at 72 C) and these products were digested with 5U of HpaI (New England Biolabs) for 2h at 37 C. The fragments were purified using Qiaquick PCR columns (Qiagen), analyzed on an ABI 3130xL genetic analyzer (Applied Biosystems) with peak positions identified by using a set of X-rhodamine (ROX)-labeled MapMarker1000 molecular weight standards (BioVentures). The raw capillary electrophoresis data was processed using Attagraph software (Attagene).
Consider `ClC1=C(Cl)[C@]2(Cl)[C@@H]3[C@@H](Cl)[C@H]4O[C@H]4[C@@H]3C1(Cl)C2(Cl)Cl`, for which the result was inactive.
Regarding `ClC(Cl)=C(c1ccc(Cl)cc1)c1ccc(Cl)cc1`, the outcome was inactive and the AC50 was 166 µM (active).
Take `Clc1ccc(C(c2ccccc2Cl)C(Cl)(Cl)Cl)cc1` (stereo not given): the AC50 was 131 µM (active) and the outcome was inactive.
On to `Cc1cc(-c2ccc(N)c(C)c2)ccc1N`, for which the result was inactive.
Regarding `CC(C)(O)C(=O)Nc1ccc([N+](=O)[O-])c(C(F)(F)F)c1`, the result was inactive and the AC50 was 57.1 µM (active).
On to `CC(C)C(=O)OCC(C)(C)C(OC(=O)C(C)C)C(C)C` (stereo not given), for which the result was inactive.
In the case of `CCC(C)(CC)c1cc(NC(=O)c2c(OC)cccc2OC)on1`, the half-maximal activity concentration (AC50) was 1.48 µM (active).
As to `ClC1=C(Cl)[C@]2(Cl)[C@@H]3[C@@H]4C[C@@H]([C@H]5O[C@@H]45)[C@@H]3[C@@]1(Cl)C2(Cl)Cl`, the outcome was inactive.
With `CCOC(=O)C(O)(c1ccc(Cl)cc1)c1ccc(Cl)cc1`, the outcome was inactive.
Consider `ClC1=C(Cl)[C@]2(Cl)[C@@H]3[C@H]4C[C@H]([C@@H]5O[C@H]45)[C@@H]3[C@@]1(Cl)C2(Cl)Cl`, for which the outcome was inactive.
As for `Cc1cc(O)ccc1Cl`, the outcome was inactive.
With `CC(C)(c1ccccc1)c1ccc(O)cc1`, the AC50 is 46.6 µM (active) and the result was inactive.
As for `c1ccc(-c2ccccc2)cc1`, the outcome was inactive.
The same measure, in the same setting: the result for `CCCCCCCCOC(=O)c1ccccc1C(=O)OCCCCCCCC` reads “inactive”; that for `COS(=O)(=O)OC`, “inactive”.
Consider `CN(C)c1nc(=O)n(C2CCCCC2)c(=O)n1C`, for which the outcome was inactive.
The same measure, in the same setting: the result for `Cc1ccc(O)c(C)c1` reads “inactive”.
The same measure, in the same setting: under `N#Cc1ccc(N(CC(N)=O)CC(F)(F)F)cc1C(F)(F)F` stands “inactive”.
For the compound `CC1=C2C[C@H]3[C@@H](CC=C4C[C@@H](O)CC[C@@]43C)[C@@H]2CC[C@]12O[C@@H]1C[C@H](C)CN[C@H]1[C@H]2C`, the AC50 is 13.9 µM (active).
On to `Oc1c(Cl)c(Cl)c(Cl)c(Cl)c1Cl`, for which the outcome was inactive and the AC50 is 13.7 µM (active).
On to `O=C(O)C(F)(F)C(F)(F)C(F)(F)C(F)(F)C(F)(F)C(F)(F)C(F)(F)C(F)(F)C(F)(F)F`, for which the result was inactive.
`Oc1ccc(C(c2ccc(O)cc2)(C(F)(F)F)C(F)(F)F)cc1`: the outcome was inactive.
The same measure, in the same setting: under `O=C(NC(=O)c1cc(F)c(F)cc1Cl)Nc1cc(F)ccc1N1CCC(C(=O)O)CC1` stands “inactive”.
Take `c1cc2ccc3cccc4ccc(c1)c2c34`: the result was inactive.
`CCCCCCOC(=O)c1ccccc1C(=O)OCCCCCC`: the outcome was inactive.
On the same count and under the same terms, the result for `Nn1cnnc1` reads “inactive”; that for `CCOP(=S)(OCC)SCSC(C)(C)C`, “inactive”.
On the same count and under the same terms, the result for `Cc1cccc([N+](=O)[O-])c1` reads “inactive”; that for `O=C(N[C@H]1CN2CCC1CC2)c1cc2ccoc2cn1`, “inactive”; that for `CCSC(=O)N(CC)C1CCCCC1`, “inactive”.
On the same count and under the same terms, the result for `Cc1ccccc1O` reads “inactive”; that for `Cc1ccccc1CO[C@@H]1C[C@@]2(C(C)C)CC[C@]1(C)O2`, “inactive”.
As to `CCC(C)(c1ccc(O)cc1)c1ccc(O)cc1`, the outcome was inactive.
Take `Cc1ccccc1[N+](=O)[O-]`: the result was inactive.
The same measure, in the same setting: under `CC(c1ccc(O)cc1)(c1ccc(O)cc1)c1ccc(O)cc1` stands “inactive”.

The values above are taken from PubChem BioAssay (EPA / NIEHS).
